# Screens as filed in PubChem BioAssay.
# Most compounds without a hit are left out; they make up all but 3.5% or so of the library.
# FBW7 activator: FBW7 E3 ligase activators, primary screen, biochemical, AlphaScreen, human | hit rate 0.13% among 650,000 | normalized activity (activation), % at 26.1 µM | AlphaScreen FBW7–phospho-cyclin E peptide binding, activator screen | F-box/WD repeat-containing protein 7 (Homo sapiens), Q969H0; in the data active = normalized activity above about 1.9%;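 also: purified mutant Fbw7 with reduced substrate affinity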
# MITF primary: MITF inhibitors, primary screen, biochemical, AlphaScreen, human; AlphaScreen MITF homodimerization, bead proximity signal; inhibition, % at 2.6 µM; hit rate 0.91% among 650,000; Microphthalmia-associated transcription factor (Homo sapiens), O75030; AID 1259374, 2018; in the data active = inhibition above about 50%;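 also: 0% = vehicle wells with protein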
# Target sequence (O75030 whole entry, looked up): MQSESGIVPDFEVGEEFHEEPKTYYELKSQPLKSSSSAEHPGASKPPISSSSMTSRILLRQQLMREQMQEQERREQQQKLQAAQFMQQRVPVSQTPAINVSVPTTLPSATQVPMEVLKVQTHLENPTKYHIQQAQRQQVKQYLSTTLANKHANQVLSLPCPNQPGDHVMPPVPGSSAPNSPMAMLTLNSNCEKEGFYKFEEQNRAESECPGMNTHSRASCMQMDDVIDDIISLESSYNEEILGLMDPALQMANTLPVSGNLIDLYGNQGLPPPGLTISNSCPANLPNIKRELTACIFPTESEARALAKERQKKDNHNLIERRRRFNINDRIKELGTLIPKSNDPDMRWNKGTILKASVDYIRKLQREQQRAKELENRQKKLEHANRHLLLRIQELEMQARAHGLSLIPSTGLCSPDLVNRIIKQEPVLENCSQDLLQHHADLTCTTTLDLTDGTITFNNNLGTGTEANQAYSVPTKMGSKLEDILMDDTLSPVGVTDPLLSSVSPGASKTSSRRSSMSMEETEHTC
# GPR151 ag: activators of human GPR151, primary screen, cell-based, PathHunter beta-arrestin, luminescence; PathHunter beta-arrestin GPR151 cells; hit rate 1% among 650,000; activation, % at 11.2 µM; in the data active = activation above about 4.9%;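 also: 0% = median of compound wells and 100% = cells with positive control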
# TEAD-YAP inh: TEAD-YAP interaction inhibition, primary screen, TEAD-YAP interaction inhibitor project, luminescence, HEK-TIYL cells; TEAD-Gal4/YAP UAS-luciferase luminescence; inhibition, % at 9.12 µM; hit rate 1.4% among 640,000; in the data active = inhibition above about 32%;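 also: 0% = median of test compound wells and 100% = reference inhibitor wells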
# GPR151 conf act: GPR151 activators, triplicate retest, confirmation, cell-based, PathHunter beta-arrestin, luminescence | shares compounds with GPR151 ag | GPR151 PathHunter beta-arrestin cells, 90 min; % of EA-reagent control over plate median | activation, % at 11.2 µM | 6,700 tested, under 10 active | AID 1508609, 2020;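 active = mean percent activation across replicates above the confirmation screen cutoff of 4.91%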
# GPR119 counter: GPR119 activators in beta-arrestin cells, counter-screen for GPR151 activator project, cell-based, PathHunter beta-arrestin, luminescence, triplicate; shares compounds with GPR151 ag; hit rate 0.3% among 6,700; 90 min; 0 = compound-well median, 100 = enzyme-acceptor control; activation, % at 11.2 µM;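 active = mean percent activation in the counterscreen above 29.09%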;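 also: counterscreen on off-target GPR119 to flag nonselective hits from the GPR151 activator screen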
# Starred values were filed as active, the others as inactive; nt = no result shown.
SMILES,FBW7 activator,MITF primary,GPR151 ag,TEAD-YAP inh,GPR151 conf act,GPR119 counter
O=c1c2ccccc2nc(/C=C/c2ccccc2)n1-c1ccc(Cl)cc1,0,-19,4.9*,12,0,-6
C=CCOC(=O)C1C2NC(=S)N(c3cccc(Cl)c3)C1(C)Oc1ccccc12 (configuration not stated),0,-4,10.0*,-7,0,2
CCCCCCCCCCCCCCCCOC[C@H](COP(=O)(O)OCC[N+](C)(C)C)OC(C)=O,nt,-6,0,nt,nt,nt
Cc1ccccc1N1CCN(Cc2cccc(O)c2)CC1,0,19,-1,9,nt,nt
CC(=O)c1ccc(OCC(=O)N2CCCC(N(C)CCc3ccccc3)C2)cc1 (configuration not stated),0,19,5.0*,-2,1,5
Cc1ccc(-n2c(/C=C/c3ccccc3F)nc3ccccc3c2=O)cc1,0,6,0,22,nt,nt
O=c1cccc2n1CC1CC2CN(C(=S)Nc2ccccc2)C1 (configuration not stated),1,4,-2,10,nt,nt
COc1cc(OC)cc(C(=O)NC(=S)N2CC3CC(C2)c2cccc(=O)n2C3)c1 (configuration not stated),0,-3,7.5*,1,-1,2
CCOc1cccc(CNC2CN3CCC2CC3)c1 (configuration not stated),0,-6,6.9*,4,0,5
COC(=O)C1C2c3ccccc3O[C@]1(C)N=c1s/c(=C/c3ccc(OC)cc3)c(=O)n12 (some centres not stated),0,-6,0,-1,nt,nt
C[C@H]1CC[C@@H]2[C@@H](C)[C@H]3[C@H](CC4[C@@H]5CC=C6CC(O[C@@H]7O[C@H](CO)C(O[C@@H]8O[C@@H](C)[C@H](O)[C@@H](O)[C@H]8O)[C@H](O)[C@H]7O[C@@H]7O[C@@H](C)[C@H](O)[C@@H](O)[C@H]7O)CC[C@]6(C)[C@H]5CC[C@@]43C)N2C1 (some centres not stated),0,11,7.2*,-12,3,18
CCOC(=O)C1C2NC(=S)N(c3ccccc3)C1(C)Oc1ccccc12 (configuration not stated),0,24,1,-4,nt,nt
N#CC(c1c[nH]c2ccccc12)N1CCCC1 (configuration not stated),0,4,3,9,nt,nt
CC(Cc1cccnc1)NCc1c(C(=O)N2CCCCCCC2)nc2ccc(Cl)cn12 (configuration not stated),0,-5,5.0*,-10,0,-2
CC(C)(C)CN1CCN(Cc2cccc(Cl)c2)CC1CCO (configuration not stated),0,9,4,8,nt,nt
COc1ccc(C(=O)O)cc1OC,0,-17,5.7*,-8,0,6
COc1ccc(CCN(C)Cc2cc(OC)c(OC)cc2[N+](=O)[O-])cc1OC,0,-14,8.4*,13,0,1
CCCCOC(=O)C1=C(N)OC(C)=C(C(=O)OCCOC)C12C(=O)Nc1ccccc12 (configuration not stated),0,1,5.3*,7,0,2
C[C@H]1C/C=C/[C@H]2[C@@H]3O[C@]3(C)[C@@H](C)[C@H]3[C@H](Cc4ccccc4)NC(=O)[C@]32OC(=O)O/C=C/[C@](C)(O)C1=O,0,12,11*,-2,0,-5
Cc1nn(Cc2c(Cl)cccc2Cl)c(C)c1C=O,0,-6,1,4,nt,nt
N#CCC(=O)NN1Cc2ccccc2C1=N,0,-4,6.8*,1,0,8
CCOc1ccccc1N1CCN(Cc2ccccc2O)CC1,0,-33,-1,-5,nt,nt
O=c1c2ccccc2nc(/C=C/c2ccccc2)n1-c1ccccc1,0,6,0,-4,nt,nt
CCOC(=O)C1=C(N)OC(C)=C(C(=O)OCCOC)C12C(=O)Nc1ccccc12 (configuration not stated),0,14,1,-6,nt,nt
CCOc1ccc(-n2c(/C=C/c3ccccc3)nc3ccccc3c2=O)cc1,0,-4,6.9*,13,0,-6
SMILES,FBW7 activator,MITF primary,GPR151 ag,TEAD-YAP inh,GPR151 conf act,GPR119 counter
CC1(c2ccc3ccccc3c2)NC(=O)N(CC(=O)Nc2ccc(C#N)c(Cl)c2)C1=O (configuration not stated),0,9,0,1,nt,nt
O=C1NC(=O)C(CCc2ccccn2)(CCc2ccccn2)C(=O)N1C1CCCCCC1,0,-5,1,-6,nt,nt
O=C(COc1ccc(Br)cc1)N1CCN(CC2CC=CCC2)CC1 (configuration not stated),1,16,9.7*,-1,0,-7
CCCCCCCCCCCCCCCC[n+]1ccccc1,0,-7,5.0*,60*,2,13
CN1C(=O)NC(=O)/C(=C/c2ccc(-c3ccccc3[N+](=O)[O-])o2)C1=O,0,1,5.0*,4,-1,-14
Nc1ncnc2c1ccn2[C@@H]1O[C@H](CO)[C@@H](O)[C@H]1O,0,10,7.1*,100*,5.9*,4
O=C1CN=C(c2ccccc2)c2oc3ccc(Br)cc3c2N1,0,-1,2,0,nt,nt
Cc1cccn2c(CNC(C)Cc3cccnc3)c(C(=O)N3CCCCC3)nc12 (configuration not stated),0,1,-1,0,nt,nt
COc1ccc(C(=O)OC2CC3CCC(C2)N3)cc1OC (configuration not stated),0,8,0,17,nt,nt
COc1cccc(OC)c1C1=NCC(=O)Nc2c1oc1ccc(Br)cc21,0,5,5.7*,58*,0,-4
COc1cccc(-n2c(=S)[nH]c3cc(Cl)ccc3c2=O)c1,0,-3,1,-1,nt,nt
O=C1Nc2ccc(Cl)cc2C(c2ccccc2Cl)=NC1O (configuration not stated),0,6,6.8*,-18,1,-5
OCC1OC(Oc2ccc(Br)cc2)C(O)C(O)C1O (configuration not stated),0,-1,0,-5,nt,nt
O=C(c1ccc(Cl)cc1)c1cc([N+](=O)[O-])ccc1N1CCC(Cc2ccccc2)CC1,0,2,-3,-40,nt,nt
N#Cc1ccc(NC(=O)CN2c3cccc4cccc(c34)S2(=O)=O)cc1Cl,1,19,5.2*,17,1,-3
CCN(Cc1ccccc1)C(=O)C(Cl)(Cl)Cl,0,2,6.0*,5,-1,2
